Results on 88 compounds are retold here after PubChem BioAssay AID602252 (Broad Institute, 2012).

As usually defined, the inhibition is the change of the read-out against control, counted positive when it falls.

The structures appear in SMILES notation. Hit rate of the full screen: of about 300,000 compounds, about 2,700 (0.9%) were called active. This is one part of a sample in which actives are shown more often than they occur.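 Rule for the calls: active = mean inhibition of at least 30% with at least half of replicates also reaching 30%; inconclusive = no clear call, values can overlap the other calls; inactive = the rest.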

The target of this assay is Golgi-associated PDZ and coiled-coil motif-containing protein (Homo sapiens) (UniProt Q9HD26). Nature of the assay: untagged CAL PDZ binding inhibitors, primary screen, biochemical, fluorescence polarization, HTS (AID 602252).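 Note: 0% = DMSO neutral control and 100% = excess unlabeled competitor peptide PRC23.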 Conditions: purified CAL PDZ, TMR-peptide fluorescence polarization, 1 h; at 24.9 µM; active compounds read high.
With `CN(C)C(CNC(=O)c1cc2ccccc2o1)c1ccccc1` (stereo not drawn), the inhibition was -5.09% (inactive). To `Cc1ccc(OCC(=O)Nc2ccc(C(=O)O)cc2NC(=O)COc2ccc(C)c(C)c2)cc1C` belongs 56.8% (active); to `O=C(Nc1ccc2ccccc2c1[N+](=O)[O-])c1ccccc1`, 0.89% (inactive); to `Cc1ccc(S(=O)(=O)NCCC(=O)Nc2ccc(C)c(Cl)c2)cc1C`, -1.6% (inactive). With `CN(CCc1ccccc1)C(=O)c1cccc(NC(=O)Cc2ccc([N+](=O)[O-])cc2)c1`, the inhibition was 0.702% (inactive). To `CCCCN(CC(=O)Nc1cccc(S(=O)(=O)N2CCCC2)c1)Cc1nc2ccccc2c(=O)[nH]1` belongs -3.98% (inactive); to `C[C@H](CO)N1C[C@H](C)[C@@H](CN(C)Cc2ccc(-c3ccccc3)cc2)Oc2ccc(NC(=O)Cn3cnnn3)cc2C1=O`, -3.86% (inactive); to `O=C(O)CN(Cc1ccco1)S(=O)(=O)c1ccc(F)cc1`, 41.2% (active). The result for `Cc1ccc(S(=O)(=O)N2C[C@@H]3CCCC[C@@H]3[C@@H](C)[C@H]2c2cn(Cc3ccccc3)c3ccc(F)cc23)cc1` reads -5.03% (inactive); that for `O=C(CCC(=O)N1CCN(S(=O)(=O)c2ccc(Cl)cc2)CC1)NCc1cccc(C(F)(F)F)c1`, -4.29% (inactive). The result for `CC(C)N(C(=O)[C@H]1C[C@H](CC(=O)NCCC2=CCCCC2)C(=O)N2CCc3c([nH]c4cc(CCC(=O)N(C)C)ccc34)[C@]12C)C(C)C` reads -1.76% (inactive). In the case of `COc1ccc(C)cc1NC(=O)CN1c2cccc3cccc(c23)S1(=O)=O`, the inhibition was -0.836% (inactive). Take `CCCN(CC(=O)NC(=O)NC1CCCCC1)CC(=O)Nc1cc(Cl)ccc1Cl`: the inhibition is -3.68% (inactive). Turning to `OC(CNCCc1ccc(Cl)cc1Cl)COc1ccccc1` (stereo not drawn), the inhibition is 64.2% (active). To `CCN1CCN(C(=O)C2(NC(=O)Nc3cccc(F)c3)CCCCC2)CC1` belongs -0.757% (inactive); to `COc1ccc(CNC(=O)C[C@H]2C[C@H](C(=O)N3CCOCC3)[C@@]3(CCC4CCCC4)c4[nH]c5ccc(Cl)cc5c4CCN3C2=O)cc1OC`, -0.587% (inactive); to `CSCCC(NS(=O)(=O)c1ccc(C)cc1)C(=O)N(C)CC(=O)Nc1ccccc1Br` (stereo not drawn), 0.255% (inactive). The result for `O=C(O)c1ccc([N+](=O)[O-])cc1Sc1ccsc1` reads -2.87% (inactive).

Take `O=C1c2oc3ccc(Br)cc3c(=O)c2C(c2cccc(F)c2)N1CCO` (stereo not drawn): the inhibition is 3.36% (inactive).

With `COc1cccc(CNC(=O)CCC2CCCN(Cc3ccc(OC(F)F)cc3)C2)c1` (stereo not drawn), the inhibition was 7.33% (inactive). To `COc1ccccc1NC1=NC(c2ccc(Cl)cc2)N=C(N)N1` (stereo not drawn) belongs 2.25% (inactive); to `COc1cc(OC)cc(-c2sc3ccc(OC)cc3c2-c2ccc3cc[nH]c3c2)c1`, -4.97% (inactive). Turning to `NS(=O)(=O)c1ccc(CCNC(=O)c2ccc(Cl)c(S(=O)(=O)N3CCCCCC3)c2)cc1`, the inhibition is -16.5% (inactive). As to `CCN(CC)S(=O)(=O)c1ccc(N2CCOCC2)c(C(=O)O)c1`, the inhibition was -7.23% (inactive).

As to `Cc1c(C(N)=O)sc2ncn(CCOc3ccccc3)c(=O)c12`, the inhibition was 40.6% (active). The result for `CCN(CC(=O)NCCCN1CCOCC1)S(=O)(=O)c1cc(Cl)ccc1Cl` reads 6.12% (inactive); that for `CCCCNc1c(-c2ccc(OC)c(Sc3ccc(OC)cc3)c2)nc2ccc(Cl)cn12`, 0.771% (inactive); that for `CC(Oc1ccc2c(-c3ccccc3)cc(=O)oc2c1)C(=O)NC(Cc1c[nH]c2ccccc12)C(=O)O` (stereo not drawn), 1.66% (inactive). With `Cc1ccccc1-n1nnc2c(=O)oc3ccccc3c21`, the inhibition was 0.078% (inactive). The result for `CCC(Oc1ccccc1C)C(=O)Nc1ccc(S(=O)(=O)Nc2cc(C)on2)cc1` (stereo not drawn) reads 71.5% (active). The result for `Cc1ccc(S(=O)(=O)N(C)C)cc1NC(=O)CN1c2cccc3cccc(c23)S1(=O)=O` reads 1.34% (inactive); that for `Cc1cc(C)cc(OCC(=O)Nc2ccc(N3CCOCC3)cc2N2CCOCC2)c1`, -3.82% (inactive). To `Cc1ccc(NC(=O)c2cccc(S(=O)(=O)N3CCCc4ccccc43)c2)nc1` belongs 44.8% (active).

Turning to `CCN1C[C@@H]2[C@@H]3C(=O)N(C)C(=O)[C@@H]3[C@](C)(C1=O)N2C(=O)c1ccccc1`, the inhibition is -2.56% (inactive). The result for `CCOC(=O)C(=O)Nc1nc(-c2ccccc2)c(CC)s1` reads 65.4% (active); that for `O=C1OCC2=C1C(c1ccc(Cl)cc1)c1cc3c(cc1O2)OCO3` (stereo not drawn), 7.51% (inactive). The result for `O=C(NCc1ccccc1)c1cccc(NC(=O)C2CCCCC2)c1` reads -1.61% (inactive); that for `O=C(CCc1ccc(S(=O)(=O)N2CCOCC2)cc1)NN=C1CCCCCCC1`, -3.33% (inactive). To `O=C(Cn1c(-c2cscn2)nc2ccccc21)Nc1ccc(Cl)cc1` belongs -17.7% (inactive); to `COc1cccc(C(=O)N2CCCC(CCC(=O)NCc3ccc(F)c(F)c3)C2)c1` (stereo not drawn), -10.1% (inactive); to `O=C(NC1CCCC1)C1CC(=O)N(c2ccc(F)cc2)C1` (stereo not drawn), 53.1% (active).

On to `CC(=O)c1ccc(OCCCC(=O)Nc2ccc(C)c(S(=O)(=O)N3CCOCC3)c2)cc1`, for which the inhibition is -2.79% (inactive). Turning to `COc1ccc(NC(=O)NCc2ccc3c(c2)OCO3)c(OC)c1`, the inhibition is -1.76% (inactive).

Regarding `CC(=O)CSc1nc(CCc2ccccc2)c(C#N)c(=O)[nH]1`, the inhibition is -3.06% (inactive). With `CCOC(=O)c1c(NC(=S)NC(=O)c2ccco2)sc2c1CCCC2`, the inhibition is 58.9% (active). To `CSc1ccc(-c2c(C#N)c(N)nc3c2c(C)nn3-c2ccccc2)cc1` belongs -0.521% (inactive). The result for `O=C(CN1C(=O)NC2(CCCCCC2)C1=O)Nc1ccc([N+](=O)[O-])cc1` reads -4.3% (inactive); that for `COC(=O)c1ccc(NC(=S)Nc2cccc(C)n2)cc1`, 52.8% (active). To `CCOC(=O)c1c(NC(=S)NC)sc2c1CCCC2` belongs 2.4% (inactive); to `COc1ccc2oc(N)nc2c1`, -0.189% (inactive).

On to `O=C(Nc1ccn(CCCNCc2ccc3[nH]ccc3c2)c(=O)n1)OCc1ccccc1`, for which the inhibition is -6.18% (inactive).

With `O=C1/C(=C\c2ccc(O)cc2)CCC1CNc1ccc(Cl)cc1` (stereo not drawn), the inhibition was -2.09% (inactive). The result for `Cc1cccn2c(=O)c(/C=C(\C#N)S(=O)(=O)c3ccc(Cl)cc3)c(N3CCC(C(N)=O)CC3)nc12` reads 3.73% (inactive). The result for `O=C(Nc1c(Br)cc2c(c1Br)Cc1ccccc1-2)C(F)(F)F` reads -4.34% (inactive). The result for `Cc1nc2c(c(C)nn2-c2ccccc2)c(C)c1C` reads 45.7% (active).

Turning to `CC(C)(C)OC(=O)C[C@@H]1C/C=C\C[C@@H](CC(=O)N[C@H](CO)Cc2ccccc2)C(=O)NCCOC1=O`, the inhibition was -9.11% (inactive). The result for `COc1ccccc1CNC(=O)C1CCN(S(=O)(=O)c2ccc3c(c2)OCCO3)CC1` reads 80.2% (active); that for `Cc1nn(-c2ccc(F)cc2)c(Cl)c1/C=C(/CCC(=O)O)c1nc2ccccc2s1`, -3.19% (inactive). Consider `C=CCN1C=C(C(=O)c2ccccc2)C(=O)CC1`, for which the inhibition was 6.82% (inactive). For the compound `CC(C)(C)S(=O)(=O)N1Cc2cc(CO)cc(CCO)c2[C@H]1CCO`, the inhibition is -1.94% (inactive). The result for `CC(=O)c1c(C)[nH]c(C(=O)OCC(=O)Nc2c(C)cccc2C)c1C` reads 4.23% (inactive); that for `CCOC(=O)c1sc2nc(CSc3ccccc3)[nH]c(=O)c2c1C`, 82.4% (active). To `COc1cc(C(=O)CCc2ccc3c(c2)OCO3)cc(OC)c1OC` belongs -5.96% (inactive).

In the case of `S=C(c1ccccc1)N1CCCC1`, the inhibition is -2.69% (inactive).

With `COc1cc(O)c2c(=O)c3c(O)c(O)ccc3oc2c1OC`, the inhibition is -1.48% (inactive). The result for `CC(C)CNS(=O)(=O)c1ccc(CCC(=O)NCc2ccc(Cl)cc2)cc1` reads 0.426% (inactive). The result for `CC(C)N(Cc1nnc(-c2ccccc2Br)o1)C(=O)c1cc(Cl)nc2ccccc12` reads 2.14% (inactive); that for `O=C(NCc1ccc2c(c1)OCO2)c1cc(F)c(F)cc1Cl`, -5.1% (inactive); that for `COc1ccc(C2=Nn3c(nnc3-c3ccccc3OC)SC2)cc1OC1CCCC1`, -2.41% (inactive). The result for `Cc1ccccc1NCC(=O)N/N=C\c1ccc([N+](=O)[O-])s1` reads -2.26% (inactive); that for `O=C(NCc1cccs1)C1CCN(S(=O)(=O)c2ccc3c(c2)OCCO3)CC1`, -6.83% (inactive). With `CC1=NN(c2ccc(Cl)c(C(=O)O)c2)C(=O)/C1=C/c1ccc(-c2ccccc2[N+](=O)[O-])o1`, the inhibition is 64% (active).

As to `COc1ccc(-c2ccc3c(c2)[C@@H]2C[C@H](N(C)S(=O)(=O)c4ccccc4)[C@H]([C@H](C)O)C(=O)N2CC3)cc1`, the inhibition was -5.77% (inactive).

Consider `C=CCNC(=S)N/N=C/c1ccc(OCc2ccccc2)cc1`, for which the inhibition is 51.2% (active).

For the compound `CC(C)(C)NC(=O)Cn1cnc2cc([N+](=O)[O-])ccc2c1=O`, the inhibition is -5.79% (inactive). To `O=[N+]([O-])c1cccc(S(=O)(=O)NCc2ccccn2)c1` belongs -3.81% (inactive). For `CC(C)(C)OC(=O)N1CCC(C(=O)Nc2cccc(C(=O)NCCc3ccccc3)c2)CC1`, the inhibition is -2.65% (inactive). For `O=C(NC(=S)Nc1ccc(NC(=O)c2cccs2)cc1)c1ccc([N+](=O)[O-])cc1`, the inhibition was -2.58% (inactive). `COc1cccc(NC(=O)c2ccccc2SC)c1`: the inhibition was 0.222% (inactive). The result for `COc1ccccc1NC(=O)CN(c1ccccc1OC)S(=O)(=O)c1ccccc1` reads 0.854% (inactive). To `COc1ccc2c(c1)[C@H]1[C@H](CO2)[C@H](c2ccccc2)[C@]2(C)C(=O)Nc3cc(F)c(F)cc3C(=O)N12` belongs -3.04% (inactive); to `COc1ccc2[nH]c3c(c2c1)CCN1C(=O)C(CC(=O)NCc2cccc(C(F)(F)F)c2)C[C@H](C(=O)N2CCOCC2)[C@@]31C` (stereo partly drawn), -2.83% (inactive); to `CC(=O)Nc1ccc(S(=O)(=O)NCCC(=O)N2CCN(c3ccccc3Cl)CC2)cc1`, -2.76% (inactive). The result for `NS(=O)(=O)c1ccc(CNC(=O)c2cccc(S(=O)(=O)N3CCc4ccccc43)c2)cc1` reads -0.134% (inactive); that for `COc1ccccc1C(=O)NCCC(=O)NCC(c1ccco1)N1CCCCC1` (stereo not drawn), 2.93% (inactive); that for `COc1cc(N=Cc2c(O)c3ccccc3oc2=O)c(OC)cc1Cl`, 36.3% (active).

As to `Cc1cnc(NC(=O)c2ccccn2)s1`, the inhibition was 54.3% (active). To `CSCCC(NC(=O)c1ccccc1)C(=O)N1CCCCCCC1` (stereo not drawn) belongs -1.09% (inactive).
